The source of these data is PubChem BioAssay (NCATS).

SMILES strings stand for the structures. Inconclusive results are not listed. Active and inactive are the calls of the source. Calls follow the shape of the dose curve; as a rule, active = well fitted inhibition curve with a large enough effect; inconclusive = small, poorly fitted or top-dose-only effect; inactive = flat fitted curve, though single readings scatter.
% is scaled to controls: 0 for no effect and ±100 for the full control effect; potency is read from the fitted curve at half-maximal effect.

For the first assay, the system named is CRL-7250. The assay can be described thus: qHTS assay to identify novel small-molecules to repurpose for Merkel cell carcinoma treatment (AID 1296009). Also: nearly all actives have a fitted effect of over 60% in size. The conditions noted are these: MCC and control cell lines, CellTiter-Glo viability, 72 h; at 44.8 µM (top of the series) unless noted. In a few lines: (§1)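 Cell viability measured by CellTiter-Glo following 72 hr compound treatment at 37 degree celsius, with NPC and MIPE libraries tested in 8- and 11-point concentration series.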
Consider `O=C1CCCC2=C1C(c1[nH]ncc1Cl)N=C(Nc1nc3ccccc3o1)N2` (stereo not drawn), for which the outcome was inactive.

Regarding `Cc1cc2c(cc1C1(c3ccc(C(=O)O)cn3)CC1)C(C)(C)CCC2(C)C`, the result was inactive.

Take `CC(C)OC(=O)C1=CN(C(=O)c2ccc(F)c(F)c2)CC(C)(C)c2c1[nH]c1ccccc21`: the compound was classed as inactive.

As to `COc1ccc2cc(CCC(C)=O)ccc2c1`, the compound was called inactive.

On to `COc1ccc(CCN(C)CCCOc2ccc(S(=O)(=O)c3[nH]c4ccccc4c3C(C)C)cc2)cc1OC`, for which the compound was classed as inactive.

Consider `O=S(c1cc(Cl)cc(Cl)c1O)c1cc(Cl)cc(Cl)c1O`, for which the compound was classed as inactive.

As for `CS(=O)(=O)Oc1ccc2c(NC(N)=O)c(C(=O)c3ccc(Cl)cc3Cl)oc2c1`, the outcome was inactive.

For the compound `COc1ccc2c(c1)c1c3n2CCN(C)C3=NCC1`, the compound was classed as inactive.

Regarding `O=[N+]([O-])c1cccc(S(=O)(=O)NCCNS(=O)(=O)c2cccc([N+](=O)[O-])c2)c1`, the compound was called inactive.

On to `CC(C[N+](C)(C)C)OC(N)=O` (stereo not drawn), for which the result was inactive.

In the case of `CCOC(=O)C(=O)CCCCCCl`, the compound was called inactive.

For the compound `Cc1cccc(C)c1NC(=O)c1ccccc1C(=O)O`, the compound was classed as inactive.

Turning to `CN1CCN(c2c(F)cc3c(=O)c(C(=O)O)cn4c3c2OCN4C)CC1`, the outcome is “inactive [at 17.4 µM]”.

Consider `CCCCC(CC)COC(=O)c1ccc(N(C)C)cc1` (stereo not drawn), for which the compound was called inactive.

The subject of another assay is HACAT. The description is as above. The conditions noted are these: MCC and control cell lines, CellTiter-Glo viability, 72 h; at 44.8 µM (top of the series) unless noted. In a few lines:
as §1
(In general: ATP-based viability assays read luminescence as a measure of living cells.)
For the compound `C[C@](O)(COc1ccc(C#N)cc1)C(=O)Nc1ccc(C#N)c(C(F)(F)F)c1`, the result was inactive.

Regarding `C=CCC1=C(C)C(OC(=O)C2C(C=C(C)C)C2(C)C)CC1=O` (stereo not drawn), the outcome is “inactive [at 92 µM]”.

For `COCC1(CO)C(=O)C2CCN1CC2` (stereo not drawn), the compound was classed as inactive.

Another assay concerns MCC-13. The assay is described as above. The conditions noted are these: MCC and control cell lines, CellTiter-Glo viability, 72 h; series mostly up to 46 µM; activity change, negative = cytotoxicity: at the top concentration. In a few lines:
as §1
As for `S=C(SSC(=S)N1CCCCC1)N1CCCCC1`, the Potency was 168 nM (active).

For `CC(C)Oc1cccc(NC(=O)c2ccccc2C(F)(F)F)c1`, the “activity change, negative = cytotoxicity” value is -3.71% [at 92.7 µM] (inactive).

For the compound `COc1ccc(C(c2ccc(OC)cc2)C(Cl)(Cl)Cl)cc1`, the “activity change, negative = cytotoxicity” value was -7.82% [at 92.7 µM] (inactive).

With `CCCCCCCCc1ccc(O)cc1`, the “activity change, negative = cytotoxicity” value is -7.44% [at 92.7 µM] (inactive).

Consider `C[C@](O)(COc1ccc(C#N)cc1)C(=O)Nc1ccc(C#N)c(C(F)(F)F)c1`, for which the “activity change, negative = cytotoxicity” value was 1.9% (inactive).

Consider `CCCN1CCO[C@@H]2c3cc(O)ccc3OC[C@@H]21`, for which the “activity change, negative = cytotoxicity” value is -1.27% (inactive).

In the case of `CC1(N2CCC(n3c([C@@H]4CCCNC4)nc4ccccc43)CC2)CCCCCCC1`, the “activity change, negative = cytotoxicity” value was -8.83% (inactive).

`CC(=O)[O][Hg][c]1ccccc1`: the Potency is 1060 nM (active).

For the compound `O=C(O)c1cc(Oc2ccc(C(F)(F)F)cc2Cl)ccc1[N+](=O)[O-]`, the “activity change, negative = cytotoxicity” value is -3.74% (inactive).

Regarding `C=CCC1=C(C)C(OC(=O)C2C(C=C(C)C)C2(C)C)CC1=O` (stereo not drawn), the “activity change, negative = cytotoxicity” value was 0.306% [at 92.7 µM] (inactive).

Turning to `C[C@@]12OC(=O)[C@]1([C@@H](O)[C@@H]1C=CCCC1)NC(=O)[C@H]2CCCl`, the Potency was 3320 nM (active).

Turning to `ClC1=C(Cl)[C@]2(Cl)[C@@H]3[C@@H]4C[C@@H]([C@H]5O[C@@H]45)[C@@H]3[C@@]1(Cl)C2(Cl)Cl`, the “activity change, negative = cytotoxicity” value is -6.82% [at 92.7 µM] (inactive).

As to `CCCN(CCC)c1c([N+](=O)[O-])cc(S(N)(=O)=O)cc1[N+](=O)[O-]`, the Potency is 24300 nM (active).

In the case of `Nc1ccc(Cl)cc1N`, the “activity change, negative = cytotoxicity” value is 0.787% [at 92.7 µM] (inactive).

Turning to `COCC1(CO)C(=O)C2CCN1CC2` (stereo not drawn), the “activity change, negative = cytotoxicity” value is -12.5% (inactive).

As to `CN1[C@H]2CC(O)C[C@H]1[C@H]1O[C@H]12` (stereo partly drawn), the “activity change, negative = cytotoxicity” value was -3.06% (inactive).
